Test results reported in PubChem BioAssay AID463195 (Sanford-Burnham Center for Chemical Genomics, 2010).
The campaign covered roughly 330,000 compounds. About 4,600 (1.4%) were called active. Shown is part of a subset that was picked to be rich in actives. A number with no mark means an inactive call.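 The calls were made as follows: active = inhibition of 40% or more at the single tested concentration; inactive = the rest.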

Experiment: wild-type TIM10 yeast growth inhibition – luminescence, uHTS, counter-screen for tim10-1 yeast inhibitor project, primary screen (AID 463195);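 also: wild-type TIM10 isogenic control strain grown at permissive 25 °C; 0% = DMSO yeast wells and 100% = minimal medium wells without yeast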
Conditions: S. cerevisiae TIM10 strain growth, BacTiter-Glo luminescence, 24 h; at 10 µM; active compounds read high

Compound	inhibition
COCCCN1C(=O)c2ccc(C(=O)OCC(=O)NCc3ccccc3OC)cc2C1=O	2.82%
Cc1cc(C)c(S(=O)(=O)c2ccccc2)c(OC(=O)c2c(F)cccc2Cl)n1	59.8% (active)
COC(=O)c1sccc1NS(=O)(=O)c1ccc(F)cc1F	48.3% (active)
O=S(=O)(NC1CCCCC1)c1ccc(F)c2ccccc12	48.4% (active)
CCCCn1c(N)c(N(CCC(C)C)C(=O)c2ccc([N+](=O)[O-])o2)c(=O)[nH]c1=O	-3.66%
O=S(=O)(ON(c1ccccc1)S(=O)(=O)c1ccccc1)c1ccccc1	45.9% (active)
C/C(CC(=O)Nc1cccc(C(F)(F)F)c1)=N\NC(=O)C(=O)NCC(C)C	10.5%
NS(=O)(=O)c1ccc(CCNC(=O)CCCn2c(SCC(=O)N3CCCC3)nc3ccsc3c2=O)cc1	-3.82%
O=S(=O)(c1ccccc1)N1CCc2ccccc21	2.66%
COc1ccccc1CNS(=O)(=O)c1cc(C(=O)NCc2ccccn2)c(Cl)cc1Cl	3.96%
Nn1cnnc1N/N=C/c1cc([N+](=O)[O-])c(Cl)cc1Cl	-10.5%
O=C(N/N=C/c1cccc(OCc2ccccc2)c1)c1ccc(Br)o1	26.3%
COc1ccc(-c2cn[nH]c2-c2ccc(OC)cc2)cc1	35%
Cc1cc(C)c(C)c(S(=O)(=O)Nc2ccc(O)cc2)c1C	11.4%
COc1ccc(C(CNC(=O)COc2ccc([N+](=O)[O-])cc2)N2CCCCC2)cc1 (centres undefined)	8.46%
O=C1[C@@H](c2ccccc2)[C@@H](c2ccccc2)N1c1cccnc1	63.5% (active)
CC1(C)CC(=O)C=C(NCCN2CCNCC2)C1	5.33%
CN(c1ccc(OCC(=O)NC2=NCCS2)cc1)S(=O)(=O)c1ccc(F)cc1	-18.2%
COc1cccc(NC(=O)C(=O)c2cn(CC(=O)N3CCOCC3)c3ccccc23)c1	11.5%
COc1ccc(C(=O)N2CC3(C)CC2CC(C)(C)C3)cc1OC (centres undefined)	9.33%
N#C/C(=C\c1cccnc1)C(=O)Nc1ccc(SC(F)F)cc1	45.6% (active)
O=S(=O)(NC1CC1)c1ccc2c3c(cccc13)CC2	18.4%
Cc1ccc(OCc2n[nH]c(=S)n2-c2ccccc2)cc1	16.5%
CC(=O)Nc1ccc(S(=O)(=O)Nc2ccc(N3CCCCC3)cc2)cc1	-2.15%

Compound	inhibition
Cc1ccc(-c2noc(CSc3nnc(-c4cccs4)n3C)n2)cc1	12.3%
CCn1c(CSCc2c(Cl)cccc2Cl)n[nH]c1=S	53.7% (active)
Cc1cccc(C)c1NC(=O)N1CC(C)OC(C)C1 (centres undefined)	-0.538%
O=[N+]([O-])c1ccc2nc(-c3ccccn3)[nH]c2c1	13.4%
CCCS(=O)(=O)N1CCN=C1SCc1cccc(F)c1	-11.5%
CC(=O)CSc1nnc(CSc2ncccn2)n1C1CCCCC1	3.42%
CC1=C(C(N)=O)C(c2ccc3c(c2)OCO3)n2nc(-c3cccc(C)c3)nc2N1 (centres undefined)	2.9%
COc1ccccc1CNC(=O)CCCNS(=O)(=O)c1cccc2nsnc12	0.215%
O=C(NCc1ccc(Cl)cc1)NCc1ccc(Cl)cc1	-12.6%
CC1CCC2CCCCC2N1C(=O)c1cc([N+](=O)[O-])cc([N+](=O)[O-])c1 (centres undefined)	40.2% (active)
C=CCNC(=O)c1ccc2c3n(nc2c1)-c1ccc(C)cc1CO3	47% (active)
Cc1nc(-c2ccc(Cl)cc2)sc1C(=O)CBr	51.9% (active)
CCn1c(SCC(=O)NC2CC2)nnc1-c1ccncc1	-12.4%
CCCCCNC(=O)c1cccnc1SCC(=O)Nc1ccccc1OC	1.04%
Nc1nonc1-n1nnc(C(=O)N/N=C/c2c[nH]c3ccccc23)c1-c1ccccc1	12.9%
Cn1c(=O)c2c(nc(NCCNC(=O)c3ccco3)n2Cc2ccccc2F)n(C)c1=O	-1.93%
CN(c1cccc(NC(=O)c2ccc(CN3CCc4ccccc4C3)cc2)c1)S(C)(=O)=O	-4.01%
CCCN1CCn2c3c(c4cc(Br)ccc42)CCCC31 (centres undefined)	6.43%
Cc1ccccc1N(C(=O)Cc1cccs1)C(C(=O)NC1CCCCC1)c1cn(C)nc1C (centres undefined)	18.5%
CCOC(=O)c1c(NC(=O)c2ccc(S(=O)(=O)N(C)CC3CCCO3)cc2)sc2c1CC(C)(C)NC2(C)C (centres undefined)	-10.5%
COc1ccc(-c2nnc(SCC(=O)NC3CCCCC3)o2)cc1OC	3.73%
CCOC(=O)c1cn[nH]c1NC(=S)Nc1ccccc1	-4.24%
O=C(N/N=C/c1cccc(O)c1)c1cc2c(ccc3ccccc32)o1	7.41%
COc1ccc(N2C(=O)C(CC(=O)Nc3ccc(F)cc3)N(CCc3cccs3)C2=O)cc1 (centres undefined)	27.1%

Compound	inhibition
COc1ccccc1-c1nnc(-c2ccc(F)cc2)o1	14.8%
COc1ccc([N+](=O)[O-])cc1-c1nc2ccccc2nc1-c1ccccc1	12.2%
COC(=O)Nc1ccc(S(=O)(=O)N2CCN(CCN3C(=O)C4C5C=CC(C5)C4C3=O)CC2)cc1 (centres undefined)	-10.8%
Cc1cc(C)n(C(=O)c2ccc(S(=O)(=O)N3CCCC3)cc2)n1	3.81%
CCOc1ccc(/C=N/NC(N)=S)cc1	-25.2%
COCCCNC(=O)C1CC(=O)N(CCc2ccc(F)cc2)C1 (centres undefined)	-8.81%
O=C(OCC(=O)N1CCN(c2ccccc2)CC1)c1ccc([N+](=O)[O-])s1	-16.2%
CO/N=C/c1cn(-c2ccc(Cl)cc2)nn1	5.41%
CN(C(=O)CSc1nnc(N)s1)c1c(N)n(Cc2ccccc2)c(=O)[nH]c1=O	10.2%
Cc1ccc(NC(=O)CSc2sc3c(O)cc(=O)[nH]c3c2C#N)cc1C	-6.33%
O=C1c2ccccc2S(=O)(=O)N1CC(O)Cn1c2ccccc2c2ccccc21 (centres undefined)	79.5% (active)
O=C(CSc1nncs1)NC1CCCc2ccccc21 (centres undefined)	-4.46%
O=C1Cc2cc(S(=O)(=O)Nc3cccc(F)c3)ccc2N1	-1.95%
Cc1noc(C)c1S(=O)(=O)Nc1cc(C(F)(F)F)ccc1N1CCOCC1	14.8%
CCSc1ccccc1C(=O)NCc1ccc(OC)cc1	-1.39%
CC(C)NC(=O)N1CCN(c2ccncc2S(=O)(=O)N2CCCCC2)CC1	-2.83%
CC1(C)CC(CCC(=O)Nc2ccccc2Cl)C(=O)O1 (centres undefined)	1.62%
CCc1ccccc1NC(=O)CSc1nnc([C@@H](NC(=O)OC(C)(C)C)C(C)C)o1	12.6%
O=C(Nc1ccccc1F)c1ccc(S(=O)(=O)N2CCCCCC2)cc1	12.4%
COCCNC(=O)/C(C#N)=C/c1cccc(OCc2ccccc2)c1	55.7% (active)
CN(C(=O)c1ccccn1)c1nnc(-c2ccccn2)s1	1.41%
O=C1/C(=C/c2cccs2)CCC1C1CCCC1 (centres undefined)	-11.5%
CNC(=O)/C(C#N)=C/c1c(F)cccc1Cl	59.2% (active)
COc1ccc(C)cc1NC(=O)C(Sc1ccccc1)c1ccccc1 (centres undefined)	2.49%

Compound	inhibition
Cc1c(NC(=O)Nc2ccccc2Cl)sc(=S)n1C	2.45%
Cc1ccccc1N1CC(C(=O)Nc2nnc(SCCC3OCCO3)s2)CC1=O (centres undefined)	4.72%
CC1(C)NC(=O)N(CCCCSc2ccc(Cl)cc2)C1=O	-13.6%
C[C@@H]1C(c2ccc(F)cc2)=NN(c2ccc(Br)cc2)[C@H]1C(=O)N1CCOC1=O	44.2% (active)
C/C(=N\NC(=O)C1(C)CC1(Br)Br)c1ccc(C)cc1C (centres undefined)	10%
CC1=C(C(N)=O)C(c2ccc(Br)cc2)n2ncnc2N1 (centres undefined)	-4.88%
CCN1/C(=C\c2ccc3ccccc3[n+]2CC)Sc2cc(C)ccc21	78.3% (active)
CCCOCC(O)CC(CC)C(=O)NNC(=S)Nc1ccccc1 (centres undefined)	7.95%
CCCCN(C(=O)/C=C/c1ccco1)c1c(N)n(CC(C)C)c(=O)[nH]c1=O	-1.39%
Cc1ccccc1NCC(=O)N/N=C\c1ccc([N+](=O)[O-])s1	56% (active)
Cc1ccc2occ(/C=N/NC(=O)c3ccccc3C)c(=O)c2c1	20.6%
O=c1nc2s/c(=C\c3ccco3)c(=O)n2nc1Cc1ccccc1	63.3% (active)
Cc1ccc(/C=N/NC(=O)c2cc3ccccc3cc2O)o1	16.7%
O=C(/C=C/c1ccc(Cl)cc1Cl)c1cccnc1	8.99%
Cc1onc(C(=O)NCc2ccc(F)cc2)c1[N+](=O)[O-]	-0.126%
O=C(Oc1cccc(C(=S)N2CCOCC2)c1)c1cccc(Cl)c1	17.1%
COc1c(N2CCN(C(=S)Nc3ccccc3F)C(C)C2)c(F)cc2c(=O)c(C(=O)O)cn(C3CC3)c12 (centres undefined)	2.41%
CC(=O)Cc1nsc(NC(=O)c2ccc(Cl)cc2Cl)n1	45.2% (active)
Nc1ccc(-c2nnc(-c3ccccc3)o2)cc1	8.79%
NC(=O)c1ccsc1NC(=O)c1ccco1	8.27%
COc1ccc(NC(=O)C/C(C)=N/NC(=O)c2cnccn2)cc1Cl	3.17%
C/C=C/C(=O)OCC(=O)Nc1ccc(F)cc1Cl	-3.48%
